Bioassay records: PubChem, National Center for Advancing Translational Sciences (NCATS)
A selection: hits, their analogues and other compounds. The true share with any hit is near 12%.
Pf growth 96h: Primary qHTS for delayed death inhibitors of the malarial parasite plastid, 96 hour incubation; 320,000 compounds, 6.9% hits; P. falciparum luciferase reporter growth, 96 h; Potency, µM (doses to about 28.7 µM), for the others: top-dose activity change, negative = inhibition, usual class: inhibitors; note: % is set by controls: 0 for no effect and ±100 for the full control effect
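Delayed-death screen, second-generation endpoint: infected erythrocytes, 2% hematocrit, 0.05% parasitemia final; 96 hours at 37 C, 5% CO2; luciferase detection reagent; luminescence decrease equals reduced growth.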
Sm TGR block: qHTS Assay for the Inhibitors of Schistosoma Mansoni Peroxiredoxins. Schistosoma mansoni thioredoxin glutathione reductase (TGR), Q962Y6. 360,000 compounds, 3% hits. purified TGR, DTNB reduction, TNB absorbance 405 nm. Potency, µM (series often up to 114 µM), for inactives: top-dose activity change, negative = inhibition, actives largely listed as inhibitors; note: % is set by controls: 0 for no effect and ±100 for the full control effect; nearly all actives have a fitted effect of over 60% in size
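TGR 20 nM + NADPH 100 uM (dispensed conc.), cpd preinc 15 min RT; start with NADPH (500 uM addition) then DTNB (15 mM addition). Kinetic TNB absorbance, 405 nm filter. Four-parameter Hill fit across titration.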
SARS PLpro yeast: qHTS of Yeast-based Assay for SARS-CoV PLP. S. cerevisiae expressing SARS-CoV PLpro, growth rescue. Potency, µM (highest dose often 32.9 µM), inactives show at the highest dose activity, positive = growth rescue, usual class: activators. 330,000 compounds, 0.19% hits; calls by dose curve; note: 0% is about no effect; nearly all actives have a fitted effect of over 55% in size
Pf growth 48h: Primary qHTS for delayed death inhibitors of the malarial parasite plastid, 48 hour incubation. P. falciparum luciferase growth in erythrocytes, 48 h. Potency, µM (doses to about 28.7 µM), without a hit: at the top dose activity change, negative = inhibition, actives largely listed as inhibitors. 310,000 compounds, 5.9% hits; note: % is set by controls: 0 for no effect and ±100 for the full control effect
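Luciferase-expressing parasites in RBCs, 2% Hct / 0.1% parasitemia final; RPMI 1640 + 0.5% Albumax; 37 C, 5% CO2, one generation; luminescence read-out, lower signal = inhibition.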
* = called active by the depositor; i = inactive; ? = inconclusive; · = no result given. Unless noted, calls come from the whole dose curve; as a rule, active = well fitted curve in the direction sought with a large enough effect; inconclusive = small, poorly fitted or top-dose-only effect, or another doubt; inactive = no such curve, though single readings can be large; an effect the other way counts as inactive or inconclusive. Potency is the fitted concentration of half-maximal effect.

SMILES	Pf growth 96h	Sm TGR block	SARS PLpro yeast	Pf growth 48h
COc1ccccc1Nc1ccc(Nc2ccccc2OC)nn1	?	?	13.3%	81.8%
CCOc1ccccc1C(=O)NCC(=O)N1CCN(Cc2ccc3c(c2)OCO3)CC1	?	-6.5%	3.5%	?
COC(=O)C1=CN(c2ccc(OC)cc2)C=C(C(=O)OC)C1c1ccc([N+](=O)[O-])cc1	4.15µM*	-4.8%	-0.1%	13.1µM*
Cc1ccc(C(=O)CSc2nnc3ccc4ccccc4n23)cc1	·	-6.9%	·	·
O=C(NCCc1c[nH]c2ccccc12)C(=O)NCC1OCCCN1S(=O)(=O)c1ccccc1 (stereo not drawn)	?	-0.1%	-2.5%	9.28µM*
COc1ccccc1NS(=O)(=O)c1cc(NC(=O)c2ccncc2)ccc1N1CCOCC1	14.7µM*	-5.6%	0.5%	?
COc1cc(C(=O)OCC(=O)NC(=O)NCc2ccccc2)ccc1OC(F)F	-21.6%	-14.2%	0.1%	-6.6%
CCC(=O)N1c2ccccc2CC1C(=O)NCCCN1CCN(c2cccc(Cl)c2)CC1 (stereo not drawn)	·	-15.5%	·	·
S=c1[nH]nc(COc2ccccc2)n1/N=C/C=C/c1ccco1	108.9%	12.6µM*	-1.1%	65.4%
COc1cccc(/C=N/NC(=O)COc2cccc3cccnc23)c1O	1.3%	-0.7%	0.3%	?
Cc1nccc(-c2cccc(N/N=C(\C#N)C(=O)c3ccccc3)c2)n1	5.22µM*	2.6%	-1.1%	13.1µM*
COc1ccc(CCN(C)C2CCCN(C(=O)CCC(F)(F)F)C2)cc1OC (stereo not drawn)	?	?	-2.6%	-19.4%
Cc1cc(C)cc(-n2ccnc2SCC(=O)Nc2ccc(C)c(Cl)c2)c1	·	-0.2%	·	·
CN1c2ccc([N+](=O)[O-])cc2N(C)C1(C)c1ccccc1 (stereo not drawn)	i	-8.7%	0.7%	11.7µM*
Cc1cccc(NC(=S)N2CCN(S(=O)(=O)c3ccc(F)cc3)CC2)c1	?	0.6%	-6.0%	2.08µM*
Cc1ccc(O)c(C(=O)CC(=O)c2ccc(C(C)(C)C)cc2)c1	?	5.3%	1.3%	?
COc1ccccc1N1CCN(c2nc3ccccc3nc2C(C#N)C(=O)OC(C)C)CC1 (stereo not drawn)	2.08µM*	-1.3%	-1.0%	1.85µM*
Cc1cc(NC(=O)CN2C(=O)NC3(CCCCCC3)C2=O)ccc1Br	-21.6%	-5.1%	-0.2%	-27.8%
Cc1cc(N2CCN(C(=O)Nc3ccc(F)cc3F)CC2)c2ccccc2n1	14.7µM*	0.2%	0.9%	10.4µM*
COc1cccc2c1C(=O)C=C(C)C2=O	14.7µM*	?	-79.1%	?
CCCCS(=O)(=O)c1oc(-c2ccc(F)cc2)nc1S(=O)(=O)c1ccc(C)cc1	·	3.16µM*	·	·
CCOC(=O)c1cccc(NC(=O)C2CCN(S(=O)(=O)c3cccs3)CC2)c1	-0.8%	-0.7%	-3.2%	·
COc1ccc2c(c1)c(C)cc[n+]2Cc1ccccc1	0.2%	-7.5%	-3.4%	?
Nc1ccc(-c2cc3ccccc3oc2=O)cc1	?	-11.1%	-0.9%	?
Cc1ccc(S(=O)(=O)NCc2ccc3[nH]c(C)cc3c2)cc1	-28.1%	11.2µM*	-4.4%	?
SMILES	Pf growth 96h	Sm TGR block	SARS PLpro yeast	Pf growth 48h
O=C(O)CCNc1cc(N2CCN(C(=O)c3ccco3)CC2)c2noc3c2c1C(=O)c1ccccc1-3	19.3%	15.8µM*	-5.6%	?
C=C(C)CN(CC)c1nc(N)c2c(N)nc3c(c2c1C#N)CC(=O)N3C12CC3CC(CC(C3)C1)C2	0.928µM*	-30.5%	-3.2%	·
CCOC(=O)C(=O)Nc1ncc(Cl)s1	18.8%	6.9%	-1.6%	12.0%
CCOC(=O)c1ccc2c(c1)nc(SCC(=O)c1ccco1)n2CC	33.6%	20.4%	5.9%	?
COc1cc(-c2nc3ccccn3c2/N=C/c2cc(OC)c(O)cc2Cl)ccc1O	8.7%	25.1µM*	-8.6%	7.1%
CCCC(=O)NC(c1ccc(OCC)cc1)c1ccc(OC)c(OC)c1 (stereo not drawn)	3.2%	-16.2%	1.7%	?
FC(F)(F)c1ccc(C2Nc3cccc4cccc(c34)N2)cc1	?	20µM*	-5.2%	?
CCOc1ccc(-n2c(=O)c3c(C)c(C)sc3n(CC(=O)N3CCC(C)CC3)c2=O)cc1	·	4.9%	·	·
COc1cc(NC(=O)Cn2cnc(S(=O)(=O)N3CCC(C)CC3)c2)cc(OC)c1OC	?	-0.9%	2.6%	-3.4%
O=C1CCCN1CCCNC(=S)Nc1ccc(Br)cc1Cl	1.1%	14.1µM*	-1.4%	15.8%
CCc1cc(/C(Cc2ccc3ccccc3n2)=N\O)c(O)cc1O	1.65µM*	-0.1%	-12.1%	36.0%
CCOC(=O)C(C)NC(=O)c1c(C)oc2ncn(CC(C)C)c(=O)c12 (stereo not drawn)	·	0.7%	·	·
Cc1onc(-c2ccccc2)c1C(=O)N1CCN(C/C=C/c2ccccc2)CC1	2.08µM*	-8.8%	-4.4%	·
CCOc1ccc(-c2cn(CCC#N)cn2)cc1	6.57µM*	2.3%	3.0%	30.2%
COc1cc(SC)ccc1C(=O)Nc1ccc(Cl)cn1	?	11.4%	-1.0%	-1.5%
O=C1NC(c2ccccc2)=C(c2nc3ccccc3s2)C(c2ccccc2)N1 (stereo not drawn)	8.28µM*	?	-0.3%	?
FC(F)(F)c1cccc(OCCN2CCN(Cc3ccccc3)CC2)c1	10.4µM*	-5.1%	-33.7%	11.9%
Cc1c(O)ccc2c(-c3ccccc3)cc(=O)oc12	-13.1%	-0.6%	-1.2%	?
Cc1ccccc1OCC(O)CNCCOc1ccc(C(N)=O)cc1 (stereo not drawn)	-29.0%	·	·	-12.2%
CCN1CCN(S(=O)(=O)c2ccc3[nH]c(=O)oc3c2)CC1	?	6.7%	17.9%	·
O=C1C2C3C=CC(C4CC34)C2C(=O)N1c1ccc2c(c1)OCO2 (stereo not drawn)	38.3%	44.7µM*	3.0%	86.3%
Cc1ccc(CS(=O)(=O)Cc2ccc(C(=O)NCCCN3CC(C)CC(C)C3)o2)cc1 (stereo not drawn)	41.0%	6.2%	5.9%	?
N#CC(C#N)=C1c2cc(S(N)(=O)=O)ccc2-c2ccc(S(N)(=O)=O)cc21	64.1%	4.47µM*	-1.3%	?
COc1ccccc1CNC(=O)C(=O)NCCC1CCCCN1S(=O)(=O)c1ccccc1 (stereo not drawn)	?	-10.6%	·	?
